Reference: PubChem BioAssay (EPA / NIEHS)
Activity calls are given as the source filed them. The calls were made as follows: active = hit-call score of the fitted dose curve at least 0.9, where 1 is the maximum; inactive = score below 0.9.

Assay: CEETOX_H295R_ESTRONE: CeeTox H295R High-throughput Steroidogenesis Assay for Estrone (AID 2283441);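 also: estrone secreted into medium measured by LC-MS/MS after dansyl derivatization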;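 as to AC50: human adrenal H295R cells prestimulated with forskolin for two days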
Conditions: actives raise or lower the signal
Protocol: CEETOX_H295R is a cell-based, multiplexed-readout assay that uses H295R, a human adrenal gland cell line, with measurements taken at 48 hours after chemical dosing in a 96-well plate.CEETOX_H295R_ESTRONE is one of 23 assay component(s) measured or calculated from the CEETOX_H295R assay. It is designed to make measurements of hormone induction, a form of inducible reporter, as detected with absorbance signals by HPLC-MS-MS technology.Data from the assay component CEETOX_H295R_ESTRONE was analyzed into 1 assay endpoint. This assay endpoint, CEETOX_H295R_ESTRONE, was analyzed with bidirectional fitting relative to DMSO as the negative control and baseline of activity. Using a type of inducible reporter, gain or loss-of-signal activity using HPLC-MS-MS was used to understand synthesis of Estrone in H295R cell line at 48hr of chemical exposure. To generalize the intended target to other relatable targets, this assay endpoint is annotated to the steroid hormone intended target family, where the subfamily is estrogens.
Cell culture and media preparation procedures were conducted in accordance with OECD Test No. 456 guidelines, with minor modifications. H295R cells (ATCC CRL-2128) were expanded for 5 passages and frozen in batches in liquid nitrogen. Prior to the steroidogenesis assay, H295R cells were thawed and passed at least 4 times. The maximum passage was 10. […] After seeding cells into 96-well plates at 50-60% confluency, cells were allowed to adhere overnight. Prior to chemical testing, culture medium was replaced with 175 uL medium containing 10 uM forskolin to stimulate steroidogenesis for 48 hours. Following prestimulation, forskolin medium was replaced with medium containing test chemical solubilized in DMSO (ensuring a final concentration of 0.1% DMSO). Test chemicals were incubated for 48 hours, then the medium was removed and split into 2 vials containing approximately 75uL each, and stored at -80 C prior to hormone analysis. For steroid quantification, media samples were shipped to OpAns, LLC (Durham, NC) on dry ice, and samples were thawed to room temperature prior to liquid-liquid extraction. Steroid hormones were extracted from media samples using methyl tertbutyl ether (MTBE). An extra derivatization with dansyl chloride was included for estrogen (estrone and estradiol) detection only. Steroid hormones were separated by HPLC, eluted using a reverse phase C18 gradient with electrospray positive ionization, followed by quantification by tandem mass spectrometry (MS/MS). Data were acquired on a MassHunter Workstation Acquisition version B03.01 (Agilent Technologies, Inc.) and processed using MassHunter Quantitative Analysis for QQQ. Accuracy was determined for each hormone analyte from 3 standards to determine upper and lower limits of quantification (ULOQ and LLOQ, respectively) using a 7-point standard curve. Precision and accuracy of the extraction and quantification methods were calculated as the percent relative standard deviation (%RSD) of the spiked standards and percent spiked standard recovered, respectively. The goal was to achieve 100% accuracy (i.e., recover all spiked-in standard at quantification with minimal loss during run time) and good precision (i.e., have %RSD <15% to ensure reproducibility). Test medium was removed following chemical exposure, and cell viability was evaluated in the same wells by MTT. MTT procedures were as follows: after removal of test medium, 500 uL of 0.5 mg/ml of 3-[4,5-dimethylthiazol-2-y]2,5-diphenyltetrazoliumbromide solution was added to the cells. Following a 4-hour incubation at 37 C and 5% CO2 to allow formazan-crystal formation, the MTT solution was removed and blue formazan salt crystals were solubilized using 500uL anhydrous isopropanol with shaking for 20 minutes. Absorbance was read at 570 and 650nm using a Packard Fusion microplate reader. Background correction of absorbance units was used to determine percent change relative to controls. […] […]

Structure (SMILES)	outcome	AC50
CC1CCCCC1	inactive	–
CCN(CC)c1ccc(N=Nc2ccccc2)cc1	inactive	–
Cc1cccc(C)n1	inactive	–
O=c1[nH]cccc1O	inactive	–
CSc1ccc(O)cc1C	–	26.7 µM (active)
Oc1ccc2c(c1)CCC2	inactive	–
CCCCCCCCCc1ccc(OCCO)cc1	inactive	–
CCOCOCC	inactive	–
CCCCC(CC)COC(=O)c1ccc(N(C)C)cc1 (stereo not given)	inactive	–
O=C1c2ccccc2C(=O)c2c(Cl)cccc21	inactive	–
Cc1cc(O)c(C(C)(C)C)cc1C(C)(C)C	inactive	–
CCCCCCCCCCCCC[N+](C)(C)Cc1ccccc1	inactive	–
O=C1C=CC(=O)N1c1ccccc1	inactive	–
CN1CN(C)CN(C)C1	inactive	–
CCN(CC)c1ccc(C=O)cc1	inactive	–
